# From PubChem BioAssay (NCI)
# About 83,000 compounds went through this panel and 20% of them were active in at least one assay; those are over-represented in the sample as a whole.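 Method: cells in 96-well plates; compound added at one concentration; 48 h incubation; percent growth measured; values under 10 scored active.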 Values without a mark were called inactive. Active and inactive are the calls of the source.
# Test system: HCT-116 colon
# Assay: NCI-60 one-dose screen, 48 h (100 = growth as untreated, 0 = no growth, -100 = all killed)
# Settings: 10 µM unless noted
# Method: Growth inhibition of the HCT-116 human tumor cell line is measured as a screen for anti-cancer activity. Cells are grown in 96 well plates and exposed to the test compound for 48 hours. Compounds are tested at a single concentration, which is 10^-5 M for most compounds. The reported endpoint is percent growth (GI% or GIPRCNT), where numbers from 0 - 100% represent growth inhibition, and numbers from -100% - 0 represent cell death. For example, a value of 40 represents 60% growth inhibition. A value of 0 means no net growth occurred over the course of the experiment. A value of -40 indicates 40% of cells at the beginning of the experiment died by the end of the experiment. A value of -100 means all cells are dead at the end of the experiment.
# NCI-60 Human Tumor Cell Lines Screen was performed using the standard one-dose NCI protocol, which is described in more detail at https://dtp.cancer.gov/discovery_development/nci-60/default.htm.
# Compounds with GIPRCNT values below 10 were considered active. Activity score was based on GIPRCNT using the following formula: […]
# Score is 0 for GIPRCNT values of 100 or above, 50 for GIPRCNT values of 0, and 100 for GIPRCNT values of -100.
row,SMILES,growth
1,Cc1csc(Nc2cccc(Nc3nc(C)cs3)c2)n1,56.5%
2,IP(CCCCCCCCCCSc1n(Cc2ccc3ccccc3c2)c(-c2ccccc2)c(-c2ccccc2)[n+]1Cc1ccc2ccccc2c1)(c1ccccc1)(c1ccccc1)c1ccccc1,-60.9% (active)
3,O=C1[C@@H]2Cc3c([nH]c4ccccc34)[C@H](c3c(Cl)cccc3Cl)N2C(=O)CN1C1CCN(Cc2c(F)cccc2F)CC1,15.7%
4,COc1cc(/C=C/C(=O)c2ccc(NC(=O)COc3cccc4cccnc34)cc2)cc(OC)c1OC,23.9%
5,O=C1[C@H]2Cc3c([nH]c4ccccc34)[C@@H](c3c(Cl)cccc3Cl)N2C(=O)CN1C1CCN(Cc2ccccc2)CC1,-1.46% (active)
6,C=C1C(=O)O[C@@H]2C[C@@H](C)/C=C\C(=O)[C@](C)(OC(C)=O)C[C@H](OC(=O)/C(C)=C\C)[C@@H]12,-70.3% (active)
7,Cn1cc(-c2nn3cc(-c4cccnc4)nc3s2)c2ccccc21,16.8%
8,C=CCn1c(SCC(=O)Nc2cccc(C(=O)/C=C/c3ccccc3)c2)nc2ccccc2c1=O,-3.91% (active)
9,NS(=O)(=O)c1ccc(Nc2nc(N/N=C/c3ccc([N+](=O)[O-])cc3)nc(Nc3ccccc3)n2)cc1,16.5%
10,Nc1n[nH]c2cccc(C#Cc3cccc(NC(=O)c4cccc(OC(F)(F)F)c4)c3)c12,21.7%
11,CCCCCCNC(=O)Oc1ccc(/C(=C(/C)c2ccc(Cl)cc2)c2ccc(OCCN3CCCC3)cc2)cc1,-43.9% (active)
12,NC(N)=NS(=O)(=O)c1ccc(N=NC2C(=O)NN(c3ccccc3)C2=O)cc1 (stereo not given),97.3%
13,CCc1ccc(NC(=O)N[C@@H](Cc2cccc(F)c2)C(=O)N[C@@H]2C(=O)N3CCC[C@H]3C(=O)N3CCCC[C@H]3C(=O)N[C@@H](CO)C(=O)N3C[C@H](C)C[C@H]3C(=O)O[C@H]2C)c(F)c1,10.8%
14,COc1cc(O)c2c(c1)/C=C/C[C@H](O)[C@H](O)C(=O)/C=C\C[C@H](C)OC2=O,-16.3% (active)
15,COc1ccc(Oc2ccc(C3CC(c4cc(OC)c(OC)c(OC)c4)=NN3C(C)=O)cc2)cc1 (stereo not given),19.5%
16,Cc1ccc(/C=C/c2nn3c(-c4ccco4)nnc3s2)cc1,112%
17,Cn1c2ccccc2c2c3c(c4c5ccc(Br)cc5oc4c21)C(=O)N(O)C3=O,65.7%
18,Oc1ccc(CSc2nnc(-c3ccncc3)o2)c2cccnc12,8.9% (active)
19,CN1C(=O)N(C)C2C1NN=c1s/c(=C\c3ccccn3)c(=O)n12 (stereo not given),108%
20,C=C(C)[C@@H]1CC[C@]2(C(=O)ON)CC[C@]3(C)[C@H](CC[C@@H]4[C@@]5(C)C/C(=C/c6ccc(Br)cc6)C(=O)C(C)(C)[C@@H]5CC[C@]43C)[C@@H]12,48.6%

row,SMILES,growth
1,Cn1cc(-c2nn3c(=O)cc(-c4ccccc4)nc3s2)c2cc(F)ccc21,32.6%
2,O=C(Nc1ccc(-c2nc(-c3cccc(O)c3)c(-c3ccnc(Br)c3)[nH]2)cc1)c1ccccc1,18.1%
3,CN(c1ccc(Br)cc1)S(=O)(=O)c1ccc(-c2cnc(C3CC3)o2)cc1,14.5%
4,N#C/C(=C\c1ccc(-c2ccc(F)cc2)o1)C(=O)Nc1ncc(Cc2ccc(Cl)cc2Cl)s1,-61.4% (active)
5,COc1ccc(-c2nc(SCC(C)C)nc(N/N=C\c3cccc([N+](=O)[O-])c3)c2C#N)cc1,30.1%
6,Nc1cc(F)ccc1NC(=O)c1ccc(NC(=O)C/C=C/c2cccnc2)cn1,-13.2% (active)
7,NCCN1CCN(c2nc(-c3ccccc3)nc3nc(-c4ccccc4)oc23)CC1,-82.2% (active)
8,COc1ccc(OC)c([C@H]2c3[nH]c4ccccc4c3C[C@H]3C(=O)N(CCCCCCC(=O)NO)CC(=O)N23)c1,66.8%
9,CCc1ccc(NC(=O)N[C@@H](Cc2cc(F)cc(F)c2)C(=O)N[C@@H]2C(=O)N3CCC[C@H]3C(=O)N3CCO[C@H](C)[C@H]3C(=O)N[C@@H](CO)C(=O)N3C[C@H](C)C[C@H]3C(=O)O[C@H]2C)c(F)c1,11.6%
10,Nc1nc(N)c2c(n1)NC(c1ccc(Cl)cc1)CC(c1ccc(Nc3nc(NCCO)nc(Nc4ccc(Cl)cc4)n3)cc1)=N2 (stereo not given),-84.8% (active)
11,NC(=O)c1c(NC(=O)c2cccc(C(F)(F)F)c2F)sc2c1CCC(=O)C2,7.49% (active)
12,COc1ccc(NC(=O)Cn2cc(CN3C(=O)c4ccc([N+](=O)[O-])cc4C3=O)nn2)cc1,109%
13,COc1cccc(/C=C/C(=O)c2ccc(NC(=O)COc3cccc4cccnc34)cc2)c1,3.49% (active)
14,CC(C)C[C@H]1C(=O)O[C@H](C(C)C)C(=O)N(C)[C@@H](C(C)C)C(=O)O[C@H](C(C)C)C(=O)N(C)[C@@H](C(C)C)C(=O)O[C@H](C(C)C)C(=O)N1C,9.58% (active)
15,COc1ccc([C@H]2[C@H](O)C(=O)N2c2cc(OC)c(OC)c(OC)c2)cc1O,-8.58% (active)
16,O=S(=O)(Nc1ccc2c(c1)OC(F)(F)O2)c1ccc(-c2cnc(C3CC3)o2)cc1,23.7%
17,O=C1Nc2cc(OC(F)(F)F)ccc2Oc2ccc(-c3ccnc(N4CC[C@H](O)C4)c3)cc21,-40.5% (active)
18,Brc1cccc(/C=N/Nc2nc(N/N=C/c3cccc(Br)c3)nc(N3CCOCC3)n2)c1,21.2%
19,CS(=O)(=O)c1nccc(-c2c(-c3ccc(F)c(OCc4ccc(F)cc4)c3)nc3sccn23)n1,90.2%
20,O=C(COc1cccc2cccnc12)Nc1ccc(C(=O)/C=C/c2ccc(Cl)cc2)cc1,5.25% (active)
